Bioassay records as filed in PubChem BioAssay.
Pf Dd2 inh – inhibitors of Plasmodium falciparum Dd2 growth. Potency, µM (highest dose often 28.9 µM), inactives show top-dose activity, negative = inhibition, actives largely listed as inhibitors. AID 1347417. P. falciparum Dd2 growth, SYBR Green, 72 h. hit rate 4.3% among 120,000; active = well fitted inhibition curve with a large enough effect;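 note: plate controls were DMSO vehicle for no effect and reference drug for full effect; nearly all actives have a fitted effect of over 65% in size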
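Infected erythrocytes (Dd2, 0.3% parasitemia, 2.5% hematocrit final) are added to compound in RPMI-1640/Albumax II medium, grown 72 h at 37C in low oxygen, then lysed with saponin/Triton-X containing SYBR Green and read by fluorescence.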
The depositor's hits bear a star; i = inactive; [ ] = dose if it differs, or a comment. Many of the other results were omitted from the sample, so hits are more common in it than they were. Potency is the fitted concentration of half-maximal effect.

SMILES	Pf Dd2 inh
Cc1cccc(-c2noc([C@@H]3Cc4nc[nH]c4CN3C(=O)C3CCCCC3)n2)c1	-12%[44.1 µM]
COc1cc(CN2CCC[C@H]2c2nc(-c3ccc(-c4ccncc4)nc3)no2)cc(OC)c1OC	5µM*
COc1ccc(N2C(=O)CSC23C(=O)N(Cc2ccc(C)cc2)c2ccccc23)cc1Cl (configuration not stated)	-19%
COc1ccc(CCC(=O)N2CCC3(CC2)CC(N(C(C)=O)C2CC2)CCO3)cc1 (configuration not stated)	-18%
COc1ccc(-c2noc(C(=O)O)c2[C@@H](C)NC(=O)CC(C)C)cc1	26%[44.1 µM]
Cc1ccc(NC(=O)c2c(C)oc3ccc(O)c(CN4CCCCCC4)c23)c(C)c1	1.1µM*
Cc1ccc(CN2CCCC3(COc4ccccc4C(=O)N3)C2)cc1 (configuration not stated)	13µM*
CCOc1ccc2oc(=O)cc(CN3CCN(C(=O)c4cccc(Cl)c4)CC3)c2c1	i
O=C1c2c(nc(COc3cc(F)cc(F)c3)n2Cc2ccccc2)NCCN1Cc1ccccc1	-21%
CCC(C)NC(=O)c1ccc2c(c1)N(Cc1cccc(Cl)c1)C(=O)c1ccccc1S2=O (configuration not stated)	-23%
Cc1ccc(-c2cccc(CN3C4CCC3CN(C(C)C)C4)c2)c(C)c1	10µM*
O=C(NCc1ccccc1)NC[C@H]1Cn2c(-c3ccc(Cl)cc3)cnc2CO1	2.8µM*
COc1cccc(S(=O)(=O)N2CCN(C3CCN(C)C3=O)CC2)c1 (configuration not stated)	17%
COc1cccc(-n2c(SCC(=O)c3ccccc3)nc3c([nH]c4ccccc43)c2=O)c1	8%
Cc1nn(CC(=O)N2CCN(c3ccccc3F)CC2)c(=O)c2nc(C(C)C)sc12	-21%
CNc1ccc(C(=O)N2CCC3(CCCNC3)C2)cc1 (configuration not stated)	-15%
COc1ccc(CN2C(=O)[C@@H]3C[C@@H](CN3C3CCCC3)Oc3ccccc32)cc1	10µM*
Cc1ccncc1C(=O)N1CC(c2nnc(-c3ccncc3)o2)C2(CCOCC2)C1 (configuration not stated)	9%
COC1CCOC2(CCNCC2)C1 (configuration not stated)	1%
c1ccc(N2CCN(Cc3cccn3-c3nnc(N4CCN(C5CCCCC5)CC4)s3)CC2)cc1	-1%
COc1ccc(-c2nn(-c3ccccc3C)cc2CN(C)CCN2CCOCC2)cc1F	11µM*
Cc1cc(CN2CC3ON=C(C(=O)O)C3C2)cc(C)n1 (configuration not stated)	22%[44.1 µM]
CCCC1(C(=O)O)CCCN(C(=O)c2cccc(OC)c2OC)C1 (configuration not stated)	-24%
Cc1cc(C)n(CC(=O)NCC(=O)N2CCCCCCNC(=O)CC2c2ccccc2)n1 (configuration not stated)	-2%
CC(=O)N1CC2(CCN(Cc3cccc(C(N)=O)c3)CC2)Cc2ccccc21	-17%
SMILES	Pf Dd2 inh
COc1ccc(C2CC(=O)N(CC(=O)Nc3cc(C)ccc3C)c3ccccc3S2)cc1 (configuration not stated)	-7%
CCN(Cc1ccncc1)C(=O)CC1=C2CCCCC2N(C)C1=O (configuration not stated)	-1%
O=S(=O)(c1ccccc1C(F)(F)F)N1CCC2(CCCNC2)C1 (configuration not stated)	7.9µM*
COCCN[C@H]1[C@@H]2OC[C@@H](O2)[C@@H](NCc2ccccn2)[C@@H]1O	-6%[44.1 µM]
Cc1ccc(C(=O)Nc2ccc3c(N4CCOCC4)ncnc3c2)cc1	-11%
CCC1CCCCN1CCCNC(=O)c1ccc2c(c1)N(Cc1cccc(C)c1)C(=O)c1ccccc1S2(=O)=O (configuration not stated)	4µM*
CCOc1ccccc1NC(=O)Nc1nnc(N2CCCCCC2)s1	-26%
CCC1(N2CCN(C(=O)C3COc4ccccc4O3)CC2)CCN(C(=O)NC)C1 (configuration not stated)	-4%
CC(C)CC(=O)N1CCC(N2CC(OCC3CC3)C23CCOCC3)CC1 (configuration not stated)	-20%
Cc1nc([C@@H]2CN(C(=O)c3cccs3)C[C@H]2C(N)=O)n[nH]1	2%
COc1ccccc1NC(=O)c1sc2nc3c(cc2c1N)CCCCCC3	i
O=C(NCCCN1CCCC1=O)C1CN(S(=O)(=O)c2ccccc2)CC12CCCCC2 (configuration not stated)	34%
CN1CCN([C@H]2[C@@H]3OC[C@@H](O3)[C@@H](NC(=O)Nc3ccc(F)cc3)[C@@H]2O)CC1	-10%[44.1 µM]
COc1ccccc1N1CCN([C@H]2[C@@H]3OC[C@@H](O3)[C@@H](NCc3ccc(N(C)C)cc3)[C@@H]2O)CC1	-3%
O=C(NC1CCN(Cc2ccccc2)CC1)C1CCc2ncc(-c3ccsc3)n2C1 (configuration not stated)	8.9µM*
COc1ccc(Cn2ccc3nc(C)c(C(=O)N4CCN(c5cccc(OC)c5)CC4)cc3c2=O)cc1	13µM*
COC(=O)CNC(c1ccccc1)c1cc(Br)ccc1NC(=O)c1ccc(Cl)cc1 (configuration not stated)	i
CCn1c(C2CCCN(C(=O)Cc3c[nH]c(=O)n(C)c3=O)C2)nn(C)c1=O (configuration not stated)	14%
CC(C)c1nnc(C2CN(C(=O)c3nccc4ccccc34)CC23CCOCC3)o1 (configuration not stated)	i
CCNC(=O)N1CCCC1c1noc(CCC(=O)NCCC(C)C)n1 (configuration not stated)	16%
CCn1nnc2cc(C(=O)Nc3cccc(C(F)(F)F)c3)ccc21	-5%
COc1ccc(OC)c(NC(=O)c2c(NCc3ccc(OC)c(OC)c3)sc3c2CCC3)c1	7.9µM*
CC(=O)N1CCC2(CC1)OC(=O)C(C)=C2C(=O)Nc1ccccc1C(F)(F)F	14%
N#Cc1ccc(S(=O)(=O)N2CCCOCCNC(=O)[C@@H]3CCC[C@@H]32)cc1	-5%
Cc1ccc(CN2C(=O)[C@@H]3C[C@@H](O)CN3C3(CN(Cc4ccc(F)cc4)C3)C2=O)o1	14µM*
SMILES	Pf Dd2 inh
Cc1ccc(NC(=O)CN2C(=O)CCSc3ccccc32)c(C)c1	25%
O=C(CCNc1c(-c2cccc(F)c2)nc2cnccn12)NCc1ccc(Cl)cc1	-3%
COCCNc1sc(S(=O)(=O)c2ccc(C)cc2)nc1S(=O)(=O)c1ccc(C)cc1	-16%
COc1ccc(-c2nc3n(n2)C(=O)CC(c2ccc(Cl)cc2)S3)cc1 (configuration not stated)	39%
CCOC(=O)c1nc(Nc2ccc(C(C)=O)cc2)c2ccccc2n1	-11%
CCC1Oc2ccc(NC(=O)c3ccc([N+](=O)[O-])cc3)cc2CN(Cc2ccc(F)cc2)C1=O (configuration not stated)	-10%
O=C(c1cc(F)ccc1F)N1CCCN(CCc2ccccc2)c2ccccc21	i
C[S+](=O)([O-])c1ccc(-c2nc(C(=O)NCc3ccc(F)cc3)n3ccccc23)cc1	11µM*
CCC(=O)NCCC1CCN(C(=O)Nc2ccc(C)cc2)CC1	-6%
COc1ccc(C(=O)NCCn2cc(SCC(=O)Nc3ccc4c(c3)OCCO4)c3ccccc32)cc1OC	i
COc1cccc(N2C(=O)NC(=NC3CCCC3)C23CCN(CC2CC2)C3)c1 (configuration not stated)	-7%
Cc1ccc(NC(=O)N2CCN3CCCCC3C2)cc1F (configuration not stated)	-14%
Cc1ccc(NC(=O)c2ccc3c(=O)n4nc(Nc5ccccc5C)sc4nc3c2)cc1C	-2%
O=C(Cn1cc(S(=O)(=O)c2ccccc2)c(=O)c2cc(Cl)ccc21)Nc1ccc2c(c1)OCO2	8.9µM*
COc1ccc(CNC(=O)CSc2n[nH]c(-c3ccc(OC)cc3)n2)cc1	i
Cn1cc(-c2cc(=O)c3ccnc(NC4CCOCC4)c3o2)cn1	-27%[44.1 µM]
O=C(c1nc(-c2cccc(C(F)(F)F)c2)c2cnccn12)N1CCOCC1	-4%
O=C(NCC1(COc2cnccn2)C[C@@H](O)[C@@H](O)C1)N1CCOCC1 (some centres not stated)	18%[44.1 µM]
C[S+](=O)([O-])N1CC2ON=C(C(=O)NCc3cccnc3)C2C1 (configuration not stated)	14%
CCN(CC)C(=O)C[C@@H]1c2nc(NC(=O)C3CCC3)sc2C[C@@H]2[C@](C)(CO)[C@H](O)CC[C@]21C	7.1µM*
O=C(c1ccc(F)cc1)N1CCCC(CN2CCOCC2)CC1 (configuration not stated)	-19%
